ADAM10 inh – human ADAM10 inhibitors, primary screen, biochemical, QFRET, HTS | AID 720582, 2013 | Disintegrin and metalloproteinase domain-containing protein 10 (Homo sapiens), O14672 | actives 0.62% (n = 370,000) | inhibition, % at 7 µM | recombinant ADAM10, EDANS/DABCYL FRET peptide cleavage, 3 h;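 active = inhibition above a per-campaign cutoff equal to the mean of compounds falling between control-based bounds plus 3 SD, cut at about 20% in these data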;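 also: 0% = DMSO wells while the 100% control is not disclosed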
PLC-beta3 inh – human PLC-beta3 inhibitors, primary screen, biochemical, fluorescence | inhibition, % at 12.2 µM | actives 0.18% (n = 370,000) | 1-phosphatidylinositol 4,5-bisphosphate phosphodiesterase beta-3 (Homo sapiens), Q01970 | AID 720704, 2013 | Purified PLC-beta3, fluorogenic substrate; in the data active = inhibition above about 11%;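 also: 0% = median of compound wells on plate and 100% = full blocker control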
KLK7 zymogen act – proKLK7 zymogen activators, primary screen, biochemical, fluorescence intensity; Kallikrein-7 (Homo sapiens), P49862; purified proKLK7, EDANS-DABCYL substrate fluorescence; 100% is mature enzyme control, 0% vehicle; activation, % at 7 µM; actives 0.9% (n = 370,000);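 active = activation above the mean of all tested compounds plus 3 SD, computed per campaign excluding outliers beyond control limits, cut at about 13% in these data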
ADAM17 inh – ADAM17 inhibitors, primary screen, biochemical, QFRET | Disintegrin and metalloproteinase domain-containing protein 17 (Homo sapiens), P78536 | recombinant ADAM17, EDANS/DABCYL FRET peptide cleavage | inhibition, % at 6.95 µM | actives 0.83% (n = 370,000) | AID 720648, 2013;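 active = inhibition above the mean of compounds lying between control limits plus 3 SD, set per campaign, cut at about 8.5% in these data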;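 also: 0% = DMSO-only wells as the low control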
PLCg1 inh – PLC-gamma1 enzyme inhibitors, primary screen, biochemical, fluorescence, purified enzyme. fluorogenic substrate. inhibition, % at 12.2 µM. actives 0.84% (n = 370,000). AID 720700, 2013; in the data active = inhibition above about 9.5%
Target sequence (P19174 whole entry, looked up): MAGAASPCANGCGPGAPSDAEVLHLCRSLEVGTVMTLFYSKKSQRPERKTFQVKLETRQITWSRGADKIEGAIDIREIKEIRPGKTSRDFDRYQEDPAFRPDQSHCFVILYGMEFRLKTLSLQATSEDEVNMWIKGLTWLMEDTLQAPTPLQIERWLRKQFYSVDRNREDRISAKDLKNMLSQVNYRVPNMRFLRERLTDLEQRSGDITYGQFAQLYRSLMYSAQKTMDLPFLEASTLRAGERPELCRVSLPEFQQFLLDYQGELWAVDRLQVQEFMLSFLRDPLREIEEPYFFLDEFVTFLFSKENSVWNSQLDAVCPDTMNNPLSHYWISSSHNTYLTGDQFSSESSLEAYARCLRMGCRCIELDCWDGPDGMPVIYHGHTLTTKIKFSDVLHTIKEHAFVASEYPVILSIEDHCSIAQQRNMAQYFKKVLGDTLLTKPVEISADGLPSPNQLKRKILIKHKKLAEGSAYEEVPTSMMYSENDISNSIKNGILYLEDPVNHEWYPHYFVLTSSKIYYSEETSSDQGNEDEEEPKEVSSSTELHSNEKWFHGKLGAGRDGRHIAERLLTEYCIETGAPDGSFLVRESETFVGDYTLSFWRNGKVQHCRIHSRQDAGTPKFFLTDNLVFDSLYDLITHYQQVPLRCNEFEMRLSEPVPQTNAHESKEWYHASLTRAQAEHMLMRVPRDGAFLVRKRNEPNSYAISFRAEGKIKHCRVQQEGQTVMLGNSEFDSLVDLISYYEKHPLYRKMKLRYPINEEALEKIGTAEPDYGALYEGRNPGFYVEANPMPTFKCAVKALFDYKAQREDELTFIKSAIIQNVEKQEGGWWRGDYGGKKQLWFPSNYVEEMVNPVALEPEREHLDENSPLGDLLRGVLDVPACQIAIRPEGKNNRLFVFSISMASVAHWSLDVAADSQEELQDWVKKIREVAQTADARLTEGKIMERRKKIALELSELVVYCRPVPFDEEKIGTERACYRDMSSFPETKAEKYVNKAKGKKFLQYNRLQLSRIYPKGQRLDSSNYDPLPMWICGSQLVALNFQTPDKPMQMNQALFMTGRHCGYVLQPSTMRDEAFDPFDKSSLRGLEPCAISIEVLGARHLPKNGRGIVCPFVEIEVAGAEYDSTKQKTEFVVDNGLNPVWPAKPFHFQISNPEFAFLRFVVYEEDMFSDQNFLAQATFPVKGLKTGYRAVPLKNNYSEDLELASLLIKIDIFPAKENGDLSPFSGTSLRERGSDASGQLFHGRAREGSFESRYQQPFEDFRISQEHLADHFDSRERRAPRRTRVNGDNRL
ADAM10 confirm – human ADAM10 inhibitors, confirmation, biochemical, QFRET, triplicate | shares compounds with ADAM10 inh | ADAM10 QFRET peptide cleavage, EDANS fluorescence | inhibition, % at 6.95 µM | actives 1% (n = 2,100) | AID 743208, 2013;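 active = inhibition above about 20% chosen separately for each screening run, limit read from the data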;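 also: 0% = DMSO wells and 100% = marimastat wells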
ADAM17 ctr – ADAM17 inhibitors, counter-screen for ADAM10 exosite inhibitor project, biochemical, QFRET, high throughput; shares compounds with ADAM10 inh; ADAM17 QFRET peptide cleavage, EDANS fluorescence; inhibition, % at 6.95 µM; actives 0.5% (n = 2,100); AID 743214, 2013;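 active = mean triplicate inhibition above the solvent-only control wells' mean plus 3 SD, cut at about 12% in these data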;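 also: 0% = DMSO wells and 100% = marimastat wells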
ADAM10 counter – ADAM10 inhibitors, counter-screen for ADAM17 exosite inhibitor project, biochemical, FRET, human ADAM10; recombinant ADAM10, EDANS/DABCYL FRET peptide cleavage, 3 h; shares compounds with ADAM17 inh; actives 47% (n = 2,900); AID 743256, 2014; inhibition, % at 6.95 µM;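 active = mean inhibition over the triplicate runs exceeds the activity threshold set in the earlier primary screen, cut at about 20% in these data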;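 also: 0% = DMSO wells and 100% = marimastat wells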
ADAM17 confirm – ADAM17 inhibitors, hit retest, confirmation, biochemical, QFRET peptide cleavage. shares compounds with ADAM17 inh. recombinant ADAM17, EDANS/DABCYL QFRET peptide cleavage. inhibition, % at 6.95 µM. actives 65% (n = 2,900). AID 743257, 2014;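 active = mean inhibition across replicates above the hit cutoff set in the primary screen, cut at about 8.5% in these data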;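 also: 0% = DMSO wells and 100% = marimastat wells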
* hit, by the source's call; i = inactive; . = not tested or not shown. Hits are enriched below; roughly 2.9% of the tested compounds scored in any of these assays.

SMILES	ADAM10 inh	PLC-beta3 inh	KLK7 zymogen act	ADAM17 inh	PLCg1 inh	ADAM10 confirm	ADAM17 ctr	ADAM10 counter	ADAM17 confirm
COc1ccc(Cn2cc3c(-c4ccc(F)cc4)nnc-3c3cc(OC)c(OC)cc32)cc1	-346.6	i	-34.6	-71.5	-435.6	.	.	.	.
Cc1cc(C)cc(NS(=O)(=O)c2ccc(NC(=S)NC(=O)c3ccc(Br)o3)cc2)c1	20.5*	-4.7	1.5	10.6*	6.3	10.4	4.0	29.1*	13.9*
O=C(Cc1ccccc1)c1ccccn1	-16.9	-39.1	-0.1	-8.1	-20.9	.	.	.	.
Cc1ccc(C)c(N2CCN(S(=O)(=O)c3ccc4[nH]c(=O)ccc4c3)CC2)c1	-6.5	-14.2	-0.8	-2.0	-5.5	.	.	.	.
Cc1ccc(NS(=O)(=O)c2ccc(NC(=O)CN(c3cc([N+](=O)[O-])ccc3C)S(C)(=O)=O)cc2)c(C)c1	21.4*	3.0	-0.3	10.8*	1.5	4.1	1.3	54.0*	27.8*
c1ccc(-c2csc3ncnc(NCC4COc5ccccc5O4)c23)cc1 (stereo not given)	10.3	-4.8	0.6	4.2	-3.2	.	.	.	.
Cc1cc(=O)oc2cc(OC(C)C(=O)O)c(Cl)cc12 (stereo not given)	-270.6	-35.9	0.4	-89.8	-27.2	.	.	.	.
O=C(Nc1nc2ccc(F)cc2s1)C1CCN(S(=O)(=O)c2cc([N+](=O)[O-])ccc2Cl)CC1	21.2*	-0.1	0.6	8.8*	0.3	4.9	2.0	15.0	12.6*
O=C(OCC(=O)c1c[nH]c2ccccc12)c1cccc(S(=O)(=O)N2CCCCCC2)c1	26.9*	3.1	-0.5	11.6*	6.1	7.6	2.0	18.0	8.7*
CC(C)Oc1cc(NC(=O)CS(=O)CC(=O)Nc2cccc(C(F)(F)F)c2)c(Cl)cc1Cl (stereo not given)	17.9	-0.7	-0.5	9.2*	-0.8	.	.	31.0*	15.8*
Cc1ccccc1CN(CC(=O)Nc1cccc([N+](=O)[O-])c1)S(=O)(=O)c1ccc(Cl)cc1	21.3*	4.4	0.7	9.7*	-0.4	8.1	2.9	35.1*	19.4*
Cc1ccc([C@H]2C[C@H](n3cc(COC(=O)c4ccccc4)nn3)[C@@H](O)CN2Cc2cccs2)cc1	24.4*	-2.6	0.0	11.7*	1.4	6.1	2.1	11.8	9.2*
Cc1cc(C)c2c(N)c(C(=O)C(C)(C)C)sc2n1	-13.1	-65.7	0.1	-8.4	-55.2	.	.	.	.
CC(=O)C1C(=O)c2c(cccc2[N+](=O)[O-])C1=Nc1cccc(Cl)c1 (stereo not given)	-2.7	-10.2	-0.1	-1.4	0.3	.	.	.	.
COc1ccc(C(CNC(=O)COc2ccccc2C)N2CCCC2)cc1 (stereo not given)	-7.7	-9.0	-0.2	-0.4	2.9	.	.	.	.
CCOC(=O)c1ccc(NC(=O)Cn2nc(C)c3ccccc3c2=O)cc1	5.9	-12.6	-0.5	1.1	3.5	.	.	.	.
COc1ccc(C(c2c[nH]c3ccccc23)c2c[nH]c3ccccc23)cc1O	30.9*	-8.4	-0.9	11.4*	-1.5	12.7	4.0	42.6*	20.2*
O=C1C=C(c2ccc3[nH]ccc3c2)C[C@@H](c2ccc(Cl)cc2)C1	21.1*	-89.2	-1.6	15.4*	-58.2	9.8	3.6	7.4	8.2
COc1ccc(CN(C(=O)c2nsc(Cl)c2Cl)C(C(=O)NC2CCCCC2)c2ccc(OC)cc2)cc1 (stereo not given)	28.0*	5.7	0.2	8.8*	6.4	7.3	1.8	8.2	9.6*
COC(=O)c1cccc(NC(=O)c2ccc(S(=O)(=O)N3CCN(C)CC3)cc2)c1	-1.4	4.5	0.3	-3.7	3.4	.	.	.	.
C=CCn1c(SCn2nnc3ccccc3c2=O)nnc1-c1ccc(F)cc1	6.4	-2.2	-0.5	-2.8	1.2	.	.	.	.
Cc1ccc(S(=O)(=O)N2CCOCC2)cc1NS(=O)(=O)c1ccc(F)c(F)c1	-22.2	-7.5	0.0	-1.2	2.2	.	.	.	.
CC(C)(C)S(=O)(=O)N1C[C@H]2CC(=O)C=C2[C@@H]1CCO	-6.8	-0.3	-0.3	-7.0	0.9	.	.	.	.
CCOC(=O)c1ccc(NC(=O)COC(=O)c2cccc(Oc3ccccc3)c2)cc1	28.1*	-0.1	-0.1	12.7*	-1.8	8.6	2.7	26.9*	14.3*
O=C1OC(c2ccccc2)(c2ccc3cc(O)ccc3c2)c2ccccc21 (stereo not given)	19.2	0.0	0.6	10.2*	3.6	.	.	25.2*	13.4*
Cc1cc(C)cc(SCc2noc(C(=O)NCc3ccccc3)c2C(=O)NCc2ccccc2)c1	-1.4	-0.7	0.5	-4.2	-1.9	.	.	.	.
COc1ccc(C(=O)Nc2ccc(Cl)c(S(=O)(=O)Nc3ccccc3OC)c2)cc1	20.9*	-1.1	-0.5	12.5*	-1.4	3.8	2.2	40.0*	22.6*
NC(=O)[C@H]1CC2(CC(c3cccc(NC(=O)COc4ccc(Cl)cc4)c3)=NO2)CN1C(=O)c1ccccc1C(=O)c1ccccc1 (stereo not given in full)	13.0	5.6	0.6	8.7*	4.2	.	.	24.0*	15.1*
Cc1cc(C)nc(SCC(=O)c2ccc(O)c(O)c2)n1	5.8	1.3	-0.3	1.9	0.8	.	.	.	.
Cc1ccc(SCC2(O)CCN(S(=O)(=O)c3ccc(Cl)cc3)CC2)cc1	29.4*	6.8	0.5	16.9*	7.7	3.4	0.3	27.6*	15.7*

Screening data: PubChem BioAssay, The Scripps Research Institute Molecular Screening Center
